Assay results reported in PubChem BioAssay AID651550 (National Center for Advancing Translational Sciences (NCATS), 2012).
Screen size: about 360,000 compounds; about 1,100 (0.31%) were called active. The sample as a whole holds a higher share of actives than the screen did. Values without a mark were called inactive. Rule as the data show it: active = activity change below about -80%; inconclusive = mostly about -51% to -80%; inactive = weaker than that.

The molecules below were run against RAC-alpha serine/threonine-protein kinase (Homo sapiens) (UniProt P31749) (assay: HTS Assay for Inhibitors of Akt Phophorylation: Primary Screen). Conditions: Neuro2A IGF-stimulated pAkt S473 HTRF, 20 min; at 50 µM, active compounds read low.
Description: The serine/threonine protein kinase Akt (protein kinase B) regulates various cellular processes, including cell survival, growth, proliferation, migration and differentiation. It has been well established that Akt is activated through two essential steps involving membrane translocation and phosphorylation. Cytosolic Akt is recruited to the plasma membrane via the interaction between the PH domain and membrane PIP3 produced by phosphoinositide-3 kinase (PI3K) upon growth factor receptor stimulation. The membrane-Akt interaction results in conformational changes of Akt, enabling its activation through phosphorylation at T308 in the kinase domain and at S473 in the C-terminal hydrophobic motif by PDK1 and mTOR-rictor complex (mTORC2), respectively. […] These findings indicate that S473 phosphorylation, as an important modulator of Akt activation, may be a valuable drug target for cell growth, survival, proliferation and differentiation. These inhibitors also may have significant therapeutic potential with fewer side effects, especially for the conditions involving hyperactive Akt signaling, such as cancer and Alzheimer's disease.
To this end, a miniaturized assay was developed to be screened against the Molecular Libraries Small Molecule Repository (MLSMR).
NIH Chemical Genomics Center [NCGC]
NIH Molecular Libraries Probe Centers Network [MLPCN]
Assay Submitter (PI): Hee-Yong Kim, National Institute on Alcohol Abuse and Alcoholism
3 uL of Neuro2A cell suspension in DMEM containing 0.5% FBS and […] antibiotics mix was plated in a white solid bottom tissue culture-treated 1536-well plate (Greiner Bio-One, Monroe, NC) at 4,500 cells per well and incubated overnight at 37 deg C. 23 nL/well of compound solutions in DMSO was added with Pintool transfer (Kalypsis, San Diego, CA) at single […] final concentration. Then, the cells were stimulated with 1.5 uL of IGF (6 nM final concentration) and incubated at 37 deg C for 20 min. The reaction was terminated by the addition of 1.5 uL blocking reagent mixed with lysis buffer (1:25 correspondingly) provided with HTRF(R) Phospho Akt (Ser473) kit (Cisbio US, Bedford, MA), with following incubation for 50 min at ambient temperature. The detection HTRF conjugates from the kit were prepared according to the protocol, pre-mixed 1:1 prior to dispensing, and 2 uL/well was added with BioRAPTR FRD dispenser (Beckman Coulter). The assay plates were incubated for 24 hours at ambient temperature, and the HTRF fluorescence was measured using Envision plate reader (PerkinElmer) with excitation at 330nm, emission at 615nm (Eu(3)-Cryptate donor signal) and 665nm (d2 acceptor signal). The ratio of […] was calculated for each well.
% is scaled to controls: 0 for no effect and ±100 for the full control effect.

Compound	activity change
CCc1nc2sc3c(Cl)ncnc3c2c2c1CCCC2	inactive
O=C(CN1C(=O)CCS(=O)(=O)c2ccccc21)NCc1ccc(F)cc1	11.8%
FC(F)(F)c1cnc(Oc2ccccc2-c2nnc(-c3ccc(Cl)cc3)o2)c(Cl)c1	-102% (active)
CC(C)(Oc1ccc(Cl)cc1)C(=O)OCC(=O)NCCc1ccc(S(N)(=O)=O)cc1	inactive
COC(=O)[C@@]12C[C@@H](CC(=O)NCc3cccc(C(F)(F)F)c3)C(=O)N(Cc3ccco3)C1=CCC(C)(C)C2	inactive
CC(=O)N1CCC(C(=O)Nc2nc(-c3ccccc3)ns2)CC1	inactive
CC(C)CC1(C)NC(=O)N(CC(=O)Nc2ccc3c(c2)OCCO3)C1=O (stereo unspecified)	inactive
Nc1nc2ncccn2c1-c1ccccc1	inactive
COC(=O)C1=CN(c2c(C)cc(C)cc2C)C(N)=C(C#N)C1c1cccc(F)c1 (stereo unspecified)	inactive
Cc1cccc(N(C(=O)c2csnn2)C(C(=O)NCc2ccccc2)c2ccncc2)c1 (stereo unspecified)	inactive
Cc1cccc(C)c1NC(=O)C(c1cccc2ccccc12)n1c(=O)c(-c2ccco2)nc2ccccc21 (stereo unspecified)	inactive
CCOC(=O)[C@]12CCCC=C1N(CCC1=CCCCC1)C(=O)[C@H](CC(=O)N1CCCCC1)C2	inactive
Cc1cc(Cl)ccc1OCc1nc(-c2ccncc2)no1	inactive
Cc1cccc(OCc2nnc(SCn3nnc4ccccc4c3=O)o2)c1	-101% (active)
COCCNC(=O)Cn1cc(C(=O)c2cccs2)c2ccccc21	-3.12%
O=C(N[C@H]1CC[C@H](CC(=O)N2CCCCC2)O[C@@H]1CO)c1cccc(F)c1	inactive
Cc1cccc(-n2c(Cc3cc(=O)[nH]c(=O)[nH]3)nnc2SC(C)C)c1	inactive
Cc1noc(C)c1S(=O)(=O)N(CC(=O)NCc1ccc(Cl)cc1)c1ccc2c(c1)OCO2	inactive
OCCC#Cc1ccc(N2C(c3ccsc3)=Cc3ccc(F)cc3C2c2c[nH]c3ccccc23)cc1 (stereo unspecified)	inactive
CC(C)N1C(=O)c2ccccc2NC(=O)C1C(=O)NCc1cccs1 (stereo unspecified)	inactive
COC(=O)[C@@]12C[C@@H](CC(=O)N3CCCCC3)C(=O)N(Cc3ccc4c(c3)OCO4)C1=CCC(C)(C)C2	inactive
CC(NC(=O)C(=O)Nc1nccs1)c1ccccc1 (stereo unspecified)	inactive
CCC(C)N(C(=O)CSc1ncnc2c1cnn2-c1ccccc1)C1CCS(=O)(=O)C1 (stereo unspecified)	inactive
CCCCCn1nnnc1-c1nc2cc3ccccc3cc2[nH]c1=O	inactive
Cc1cccc(C(=O)Nc2ccc(C(=O)/C=C/c3cccs3)cc2)c1	-121% (active)
CCOC(=O)c1c(NC(=O)CCCN2CCOCC2)sc2c1CC(C)(C)OC2	inactive

Compound	activity change
Cc1cccc(C)c1NC(=O)CCS(=O)(=O)c1cccc2nsnc12	-101% (active)
N#Cc1c(NC(=O)CSc2nc3ccccc3c(=O)n2Cc2ccco2)sc2c1CCCC2	-91.1% (active)
CCN(C(=O)COC(=O)c1cc(NS(=O)(=O)c2ccc(Cl)c([N+](=O)[O-])c2)ccc1O)C1CCCCC1	inactive
COc1ccc(OC)c(NC(=O)Cc2cccs2)c1	inactive
COc1ccc2ccccc2c1CNCc1ccccn1	inactive
Cc1ccc2nc(Nc3ncc4c(n3)CC(C)(C)CC4=O)nc(C)c2c1	inactive
COc1ccc(C(C(=O)NCc2ccccc2)n2c(=O)c(-c3ccccc3)nc3ccccc32)cc1 (stereo unspecified)	inactive
S=C(NCCC1=CCCCC1)Nc1ccccc1	-117% (active)
Cc1cc(NC(=O)CSc2nc3c(cc2C#N)CCCCC3)no1	inactive
Cc1[nH]c2ccccc2c1C(=O)c1cc([C@H](NC(=O)OC(C)(C)C)C(C)C)sc1N	inactive
Cc1ccc2c(c1)N(C(=O)CCC(=O)N1CCc3ccccc3C1)CCO2	-105% (active)
COc1cc2ccccc2cc1C(=O)Nc1ccccc1C	inactive
Cc1ccccc1Nc1nnc(C)c(=O)[nH]1	-109% (active)
C=CCNC(=O)CCCC(=O)NCC=C	-102% (active)
Cc1ccccc1NC(=O)c1ccccc1	-122% (active)
O=C(Nc1ccc2c(c1)C(=O)OC2)Nc1cccc2ccccc12	inactive
CCN1C(=O)/C(=C\N2CCOCC2)SC1=S	inactive
COc1ccc(-n2ncc3c(N4CCc5ccccc54)ncnc32)cc1	-95.4% (active)
N#Cc1c(N)nc2c3c(sc(=N)c2c1N)NC(=O)CC3c1ccccc1Cl (stereo unspecified)	-87.7% (active)
Brc1ccc(-c2csc(N/N=C/c3cccnc3)n2)cc1	inactive
O=C(C(=O)N1CCC(c2ccccc2)CC1)c1ccccc1	inactive
CCc1c(Nc2ccccc2C)nc(N)[nH]c1=O	inactive
COc1nc(Oc2ccc(=O)n(C)n2)nc(N(C)C)n1	6.07%
O=C(C(Cc1ccccc1)n1cccc1)N1CCN(C2CCCCC2)CC1 (stereo unspecified)	inactive
Cc1ccc(-c2c3c(=O)n(C)c(=O)n(C)c3cn2-n2cnnc2)cc1	-111% (active)
CC1=NN(C(C)C)C(=O)C1	-118% (active)

Compound	activity change
Cc1ccc(F)cc1NC(=O)CSCc1c(C)noc1C	inactive
C=C1C(=O)OC2C1CCC(C)=CCCC1(C)OC21 (stereo unspecified)	inactive
C=Cc1ccc(C(=O)N2CCCC(CCC(=O)N3CCN(c4ccccn4)CC3)C2)cc1 (stereo unspecified)	inactive
FC(F)(F)c1cccc(-c2nc3ccccc3n2C(c2ccccc2)c2nc3ccccc3[nH]2)c1 (stereo unspecified)	inactive
CC(C)(C)NC(=O)C(CCc1ccccc1)n1c(=O)c(-c2ccccc2)nc2ccccc21 (stereo unspecified)	inactive
O=c1[nH]n2c(=O)c3c([nH]c2c1N=Nc1ccccc1)CCC3	inactive
COC(=O)[C@@]12C[C@@H](CC(=O)NCCCCc3ccccc3)C(=O)N(Cc3ccccc3)C1=CCC(C)(C)C2	inactive
CCOC(=O)[C@]12CCCC=C1N(CCC1=CCCCC1)C(=O)[C@H](CC(=O)NCCCOC)C2	inactive
CCn1cc(C(=O)NCC2CCCO2)c(=O)c2cc(S(=O)(=O)N3CCCCC3)ccc21 (stereo unspecified)	-109% (active)
O=C(Nc1ncc2c(n1)-c1ccccc1OC2)c1ccc(Cl)cc1	-120% (active)
CCN(CC)CCCN=C(N)N	inactive
Cc1ccc(S(=O)(=O)N2[C@@H](Cc3ccccc3)CO[C@H]2CC(=O)OCc2ccccc2)cc1	inactive
O=C1C(=O)N(CCN2CCOCC2)C(c2ccccn2)/C1=C(/O)c1ccc(Cl)cc1 (stereo unspecified)	-111% (active)
CCc1c(-c2ccc(F)cc2)ncn1Cc1cccc(-c2ccccc2)c1	inactive
CCOC(=O)[C@]12CCCC=C1N(CCC1=CCCCC1)C(=O)[C@H](CC(=O)N1CCOCC1)C2	inactive
COc1ccc(CCNC(=O)COc2ccc3c(c2)OCO3)cc1	inactive
Nc1ccc(N=Nc2ccccc2Cl)c(N)n1	inactive
COC(=O)[C@]12CCCCC=C1N(Cc1ccc(Cl)cc1Cl)C(=O)[C@H](CC(=O)NCc1cccc3ccccc13)C2	inactive
Cc1ccc(N(C(=O)CNC(=O)c2ccco2)C(C(=O)NC2CCCC2)c2ccncc2)cc1 (stereo unspecified)	inactive
Cc1nc2c(c(C)nn2-c2ccccc2)c(C)c1C	inactive
CC1(C(=O)Nc2ccc3c(c2)OCCO3)CN(S(C)(=O)=O)CC(=O)N1Cc1cccc(F)c1 (stereo unspecified)	inactive
NNC(=O)CSc1nnc(-c2ccccc2)n1-c1ccccc1	inactive
CCOC(=O)NN1C(=O)c2ccccc2NC1c1ccccc1O (stereo unspecified)	inactive
O=C(Nc1ncc2c(n1)CC(c1ccco1)CC2=O)c1ccc(Cl)cc1 (stereo unspecified)	inactive
COc1c(Br)cc2c(C)c(C(=O)N3CCOCC3)oc2c1Br	-114% (active)
CN(c1cccc(NC(=O)c2ccc(CN3CCc4ccccc4C3)cc2)c1)S(C)(=O)=O	inactive

Compound	activity change
O=C(NNC(=O)C1CCN(c2ncccn2)CC1)c1ccccc1	inactive
COc1ccccc1NC(=O)C1CCN(C(=O)c2ccc(C(C)(C)C)cc2)CC1	inactive
O=C1c2oc3ccccc3c(=O)c2C(c2cccc(O)c2)N1c1ccccn1 (stereo unspecified)	inactive
Cc1cccc(NC(=O)CSC(N)=O)c1C	-113% (active)
COC(=O)c1nc(NC(=O)c2ccc(Cl)cc2)n[nH]1	inactive
O=C(Cn1cc(C(=O)c2cccs2)c2ccccc21)NCc1cccs1	-110% (active)
CO[C@@H]1CN(C)C(=O)c2cc(NC(=O)C3CC3)ccc2OC[C@H](C)N(C(=O)CN2CCOCC2)C[C@@H]1C	inactive
CCOC(=O)[C@]12CCCC=C1N(CCC1=CCCCC1)C(=O)[C@H](CC(=O)N1CCSCC1)C2	inactive
Cc1cc(=O)n2nc(N3CCC(C(=O)Nc4c(F)c(F)c(F)c(F)c4F)CC3)sc2n1	inactive
O=C(C[C@H]1CC[C@H]2[C@@H](COC[C@H](O)CN2C(=O)c2ccccn2)O1)N1CCN(c2ccccc2)CC1	inactive
O=C(COC(=O)c1cc2c(s1)CCCC2)NCc1ccccc1Cl	inactive
CN1OC[C@@H]2CN[C@H](c3ccc(-c4ccccc4)cc3)C[C@@H]21	inactive
CCOCCn1c(-c2ccccc2)nc2ccccc21	inactive
Cc1noc(COc2ccccc2OCc2onc(C)c2Cl)c1Cl	-112% (active)
CC(NCCO)C(=O)C12CC3CC(CC(C3)C1)C2 (stereo unspecified)	inactive
Cc1ccc2c(C)c(C(=O)N3CCN(c4ccncc4)CC3)oc2c1C	inactive
CCOC(=O)c1sc(NC(=O)CCN2CCOCC2)c(C(=O)OCC)c1C	-80.1% (active)
CCC(c1nnnn1Cc1ccco1)N(CCc1ccccc1)Cc1cc2cccc(C)c2[nH]c1=O (stereo unspecified)	-20.5%
Cc1cccc(C(=O)OC(C)CN2CCCC2)c1 (stereo unspecified)	inactive
COc1cccc(-n2cc3c(c2-c2ccccc2)c(=O)n(C)c(=O)n3C)c1	-16.8%
CCCc1ccc(-c2csc(NC(=O)Cc3cccs3)n2)cc1	-105% (active)
Cc1ccc(Nc2nc(-c3ccc(O)cc3O)cs2)nc1	inactive
Cc1ccc2c(c1)N(CC(=O)N(Cc1ccccn1)Cc1ccco1)C(=O)C(C(C)C)O2 (stereo unspecified)	1.92%
